Sampled rows, rich in hits. Any-hit rate of the full collection: about 8.1%.
ELG1 repair inh: blocks ELG1-dependent DNA repair in HEK293T cells. AID 504467. Potency, µM (highest dose often 46.1 µM), for inactives: top-dose activity change, negative = inhibition, most hits filed as inhibitors. actives 2.3% (n = 330,000). HEK293T ELG1-luciferase reporter, luminescence, 16 h; DNA damage induced by 5-fluorouridine; note: % is set by controls: 0 for no effect and ±100 for the full control effect; nearly all actives have a fitted effect of over 55% in size
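In this reporter screen, reduction of luminescence relative to DMSO vehicle indicated activity. Compounds and 5-fluorouridine were added together to 2,000 cells per well, incubated for 16 hr at 37 °C, then developed with ONE-Glo.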
MCF10A rereplic: induces DNA re-replication in MCF 10a normal breast cells | MCF 10A DNA re-replication, Hoechst nuclear intensity, 48 h | Potency, µM (titrated, usually from 46.1 µM), for inactives: at the highest dose activity, positive = re-replication, most hits filed as activators | actives 2.9% (n = 350,000); note: % of control where 0% means no effect; nearly all actives have a fitted effect of over 50% in size
SW480 rereplic: inducers of DNA re-replication in SW480 colon cancer cells. SW480 DNA re-replication, Hoechst DNA content imaging, 48 h. Potency, µM (titrated, usually from 46.1 µM), for the others: top-dose re-replication activation, most hits filed as activators. actives 1.8% (n = 340,000); note: % of control where 0% means no effect; nearly all actives have a fitted effect of over 55% in size
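Quantitative HTS format with DMSO vehicle controls; 48 hr drug incubation at 37 C, then 40 min Hoechst staining and scanning imager measurement at 405 nm excitation.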
KB-3-1 cytotox: kills parental KB-3-1 adenocarcinoma cells. KB-3-1 viability, CellTiter-Glo ATP luminescence, 72 h. actives 1.4% (n = 400,000). Potency, µM (top dose mostly 46.1 µM), most hits filed as cytotoxic; note: % is set by controls: 0 for no effect and ±100 for the full control effect; nearly all actives have a fitted effect of over 60% in size
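Screening of KB-3-1 cells (DMEM, 10% FBS, phenol-red free) ran from lowest to highest compound concentration; after 72 h at 37 °C viability was read luminescently and curves fitted.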
KB-V1 cytotox: KB-V1 MDR subline cytotoxicity; KB-V1 MDR cells viability, CellTiter-Glo, 72 h; Potency, µM (doses to about 46.1 µM), hits mostly cytotoxic; actives 3.4% (n = 400,000); note: % is set by controls: 0 for no effect and ±100 for the full control effect; nearly all actives have a fitted effect of over 60% in size
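Compound-treated KB-V1 multidrug-resistant cells, 72 h, 37 degrees C; viability by CellTiter-Glo. Fitted qHTS curves give the values.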
Active calls of the source: *; i = inactive; u = inconclusive; x = not tested or not shown; ! = not active in a repeat; [ ] = remark or other dose. Calls come from the whole dose curve; as a rule, active = well fitted curve in the direction sought with a large enough effect; inconclusive = small, poorly fitted or top-dose-only effect, or another doubt; inactive = no such curve, though single readings can be large; an effect the other way counts as inactive or inconclusive. Potency is the fitted concentration of half-maximal effect.

SMILES	ELG1 repair inh	MCF10A rereplic	SW480 rereplic	KB-3-1 cytotox	KB-V1 cytotox
Cn1c(SCC(=O)NC2CC2)nnc1-c1ccccc1Cl	-1%	-14%	6%	i	i
CCN(CC)C(=O)CSc1nnc([C@H](Cc2c[nH]c3ccccc23)NC(=O)OC(C)(C)C)o1	u	0%	1%	i	15µM*
Cc1cc(C)cc(Cn2cc(CN3CC(N(C)C)CS3(=O)=O)nn2)c1 (stereo not drawn)	x	x	x	i	i
COc1ccc(S(=O)(=O)N2CCOC2CNC(=O)C(=O)NCCc2ccc(OC)c(OC)c2)cc1 (stereo not drawn)	u	10%	12%	u	18µM*
CCCC(=Nc1ccccc1OC)C1=C(O)CC(c2ccccc2)CC1=O (stereo not drawn)	3%	u	-6%	i	i
CCOC(=O)c1c(C)c(-c2ccccc2)n(CC(=O)Nc2cccc(C)c2C)c1C	x	x	x	i	i
O=C(O)c1ccc(Nc2cc(Cl)c3nonc3c2[N+](=O)[O-])cc1	0%	-6%	u	i	i
Cc1cccc(NC(=O)C2(C)CC3c4ccccc4C2c2ccccc23)c1C (stereo not drawn)	-1%	8%	-83%	u	7.3µM*
O=C(CSc1nc(-c2ccccc2)c(-c2ccccc2)o1)Nc1nncs1	3%	u	5%	i	i
COc1cccc(NC(=O)c2ccccc2-c2nc(-c3ccccc3)no2)c1	-27%	-2%	3%	i	u
Cc1ccc(CNc2ncnc3ccc(-c4ccc(CO)o4)cc23)o1	x	x	x	i	i
O=C(N/N=C/c1ccc2c(c1)OCO2)c1cc(-c2ccccc2Cl)nc2ccccc12	u	u	20%	i	i
Cn1c(NCCCN2CCOCC2)nc2c1c(=O)n(Cc1ccc(Cl)c(Cl)c1)c(=O)n2C	-28%	u	1%	i	15µM*
Cc1ccccc1NC(=O)CCn1nc(-c2ccc(Cl)cc2)c2ccccc2c1=O	x	x	x	i	i
Cc1c(C(=O)NCc2ccccn2)oc2ccc(S(=O)(=O)N3CCOCC3)cc12	u	0%	-5%	i	u
CC1CCCC(C)N1C(=O)COC(=O)/C=C/c1ccco1 (stereo not drawn)	u	0%	-15%	i	i
COc1ccc(/C=N/NC(=O)c2[nH]c3ccc(Br)cc3c2-c2ccccc2)cc1	6%	0.21µM*	1.2µM*	0.82µM*	1µM*
CCOC(=O)c1c(N)sc(C(O)(C(F)(F)F)C(F)(F)F)c1-c1ccc(Cl)cc1	4%	15µM*	u	i	i
CC(SCC(=O)Nc1ccc(F)cc1)c1nc2ccccc2c(=O)[nH]1 (stereo not drawn)	-4%	4%	0%	i	i
Cc1ccc(S(=O)(=O)c2cc3ccccc3oc2=Nc2ccc3c(c2)OCO3)cc1	4%	-2%	0%	i	i
Cc1nn2c(C(F)(F)F)cc(-c3ccc(Cl)cc3)nc2c1C(=O)N1CCOCC1	16µM*	16%	-5%	i	u
CC(C)(C)n1nc(-c2ccc(Cl)cc2)c2c(N)ncnc21	11%	u	0%[9.22 µM]	u	21µM*
COc1cc2cc(C(c3nnnn3C3CCCC3)N(C)C3CCCCC3)c(=O)[nH]c2cc1OC (stereo not drawn)	-13%	-23%	-2%	i	i
CCC(=NNS(=O)(=O)c1ccc(C)cc1)c1ccc(OC)c(C)c1	x	x	x	i	u
CCN1CCN(Cc2ccc(NC(=O)c3cc(NC(=O)c4ccc5n[nH]nc5c4)cc(OC)c3)cc2C(F)(F)F)CC1	4%	7%	-3%[9.22 µM]	i	i
SMILES	ELG1 repair inh	MCF10A rereplic	SW480 rereplic	KB-3-1 cytotox	KB-V1 cytotox
C=CC[C@H](CC(=O)N(CCO)Cc1ccccc1)C(=O)N[C@H](COC(=O)[C@H](CC=C)CC(=O)OC(C)(C)C)Cc1c[nH]c2ccccc12	21µM*	42%	u	i	i
Cc1nn(CCc2nn[nH]n2)c2nc(-c3ccc(C4CCCCC4)cc3)cc(C(F)(F)F)c12	13%	12µM*	-3%	i	i
O=C(c1ccc2ncsc2c1)N1CCN(c2ccccc2Cl)CC1	u	28%	28%	i	u
C=CC[C@H](CC(=O)N(CCO)Cc1ccccc1)C(=O)NC[C@H](OC(=O)[C@@H](CC=C)Cc1ccc(F)cc1)c1ccccc1	15µM*	u	11%	u	u
Cc1oc2ncn(C)c(=O)c2c1C(=O)NCc1ccccc1	x	x	x	i	i
Cc1ccc(S(=O)(=O)N2CCCN(S(=O)(=O)c3ccc(C(F)(F)F)cc3)CC2)cc1	u	7.3µM*	9%	i	u
O=C(CN1CCN(c2nc(-c3ccc(Cl)cc3)cs2)CC1)NCc1ccco1	-4%	9.2µM*	11%	i	i
CCOc1ccc(S(=O)(=O)NCCCn2ccnc2)cc1	-9%	23µM*	-8%	i	u
O=c1oc2ccccc2cc1-c1cn2cc(Cc3cc(Cl)ccc3Cl)sc2n1	x	x	x	i	u
NC(=O)C(C(=O)/C=C/c1ccc(Cl)cc1)=C1SCCS1	u	u	12%	u	6.5µM*
CC(C)c1nnc(NC(=O)C2CCN(c3cnccn3)CC2)s1	1%	-1%	-1%	i	23µM*
O=C1NCN(c2ccccc2)C12CCN(CCCC(c1ccc(F)cc1)c1ccc(F)cc1)CC2	-8%	27µM*!	u	u	u
COC(=O)C1=CN(c2ccc(OC)cc2OC)C(N)=C(C#N)C1c1cccc([N+](=O)[O-])c1 (stereo not drawn)	x	x	x	2.1µM*	2.3µM*
Cc1cc(C)nc(S/C=C/C(=O)c2ccccc2F)n1	u	2.6µM*	-4%	i	u
CCCCN(c1ccccc1)S(=O)(=O)c1cccc(C(=O)Nc2c(C)n(C)n(-c3ccccc3)c2=O)c1	x	u	-6%	26µM*	2.6µM*
O=C(Nc1ccc2ncccc2c1)c1cccc(Br)c1	u	-1%	-76%	i	i
CC1(C)CC(=O)C(C=Nc2ccc(Cl)cn2)=C(O)C1	15%	-4%	-8%	i	i
COc1ccc(S(=O)(=O)N2CCN(c3cc(-c4ccccc4)nc4ncnn34)CC2)cc1	21µM*	-3%	-3%	u	23µM*
CC(=O)c1cc2c(cc1NS(=O)(=O)c1ccc(C)cc1)OCCO2	-1%	15µM*	u	i	16µM*
CC1CN(S(=O)(=O)c2cc(C(=O)NC(C)c3cccnc3)ccc2Cl)CC(C)O1 (stereo not drawn)	0%	-1%	-3%	i	i
